Source: PubChem BioAssay (EPA / NIEHS)
Inconclusive results are not listed. Calls of active or inactive are those of the source. Rule for the calls, unless noted: active = hit-call score of the fitted dose curve at least 0.9, where 1 is the maximum; inactive = score below 0.9.

Legend:
[1] = biological target: CCAAT/enhancer-binding protein beta (Homo sapiens) (UniProt P17676); assay: ATG_C_EBP_CIS: Attagene CIS-FACTORIAL HepG2 Assay for human CCAAT/Enhancer Binding Protein (C/EBP) beta (AID 2282927); details: HepG2 Attagene cis-factorial transcription factor reporter; actives raise or lower the signal
How it was run: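 Changes in reporter mRNA, rather than exogenous chimeric receptor activity, reflect native C/EBP signalling in transfected HepG2 cells dosed for 24 h; transcripts are detected by RT-PCR and capillary electrophoresis.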

[2] = biological target: Transcription factor E2F1 (Homo sapiens) (UniProt Q01094); assay: ATG_E2F_CIS: Attagene CIS-FACTORIAL HepG2 Assay for human E2F Transcription Factor 1 (AID 2282935); details: HepG2 Attagene cis-reporter, E2F reporter RNA transcripts; actives raise or lower the signal
Transcription factor E2F1 (Homo sapiens), sequence (Q01094 whole entry, looked up): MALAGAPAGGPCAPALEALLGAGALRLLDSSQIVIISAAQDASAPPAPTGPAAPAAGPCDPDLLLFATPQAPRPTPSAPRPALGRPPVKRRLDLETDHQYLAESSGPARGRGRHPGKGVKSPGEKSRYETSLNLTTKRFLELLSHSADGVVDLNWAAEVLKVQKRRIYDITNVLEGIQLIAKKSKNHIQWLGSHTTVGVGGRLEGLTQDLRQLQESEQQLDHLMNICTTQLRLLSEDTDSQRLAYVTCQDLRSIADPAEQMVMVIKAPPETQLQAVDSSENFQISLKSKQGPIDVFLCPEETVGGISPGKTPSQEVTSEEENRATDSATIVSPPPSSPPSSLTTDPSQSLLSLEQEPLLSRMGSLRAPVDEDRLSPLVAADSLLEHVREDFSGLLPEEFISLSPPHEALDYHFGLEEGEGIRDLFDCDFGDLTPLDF
How it was run: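 Fluorescent RT-PCR products, digested with HpaI for 2 h at 37 C, are separated by capillary electrophoresis. Source RNA comes from transfected HepG2 cultures treated for 24 h.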

[3] = ATG_GATA_CIS: Attagene CIS-FACTORIAL HepG2 Assay for human GATA Binding Protein (AID 2282944); details: HepG2 GATA cis-element reporter, Attagene multiplex mRNA; actives raise or lower the signal
How it was run: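 Transient MRTU transfection, HepG2, 24 h compound exposure. Total RNA → oligo(dT) RT → PCR → 6-FAM primer extension → HpaI cut → CE. Bidirectional fit vs DMSO.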

[4] = biological target: Hepatocyte nuclear factor 6 (Homo sapiens) (UniProt Q9UBC0); assay: ATG_HNF6_CIS: Attagene CIS-FACTORIAL HepG2 Assay for human Hepatocyte Nuclear Factor 6 (HNF6) (AID 2282952); details: HepG2 Attagene cis-factorial HNF6 reporter transcription; actives raise or lower the signal
How it was run: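 Readout: fluorescent reporter-transcript fragments resolved by capillary electrophoresis after RT-PCR, reflecting endogenous factor activity in transfected HepG2. Exposure 24 h. Gain or loss of signal fitted bidirectionally against DMSO.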

[5] = biological target: Heat shock factor protein 1 (Homo sapiens) (UniProt Q00613); assay: ATG_HSE_CIS: Attagene CIS-FACTORIAL HepG2 Assay for human Heat Shock Transcription Factor 1 (HSE) (AID 2282953); details: HepG2 HSE cis-reporter, Attagene RNA transcription; actives raise or lower the signal
Heat shock factor protein 1 (Homo sapiens), sequence (Q00613 whole entry, looked up): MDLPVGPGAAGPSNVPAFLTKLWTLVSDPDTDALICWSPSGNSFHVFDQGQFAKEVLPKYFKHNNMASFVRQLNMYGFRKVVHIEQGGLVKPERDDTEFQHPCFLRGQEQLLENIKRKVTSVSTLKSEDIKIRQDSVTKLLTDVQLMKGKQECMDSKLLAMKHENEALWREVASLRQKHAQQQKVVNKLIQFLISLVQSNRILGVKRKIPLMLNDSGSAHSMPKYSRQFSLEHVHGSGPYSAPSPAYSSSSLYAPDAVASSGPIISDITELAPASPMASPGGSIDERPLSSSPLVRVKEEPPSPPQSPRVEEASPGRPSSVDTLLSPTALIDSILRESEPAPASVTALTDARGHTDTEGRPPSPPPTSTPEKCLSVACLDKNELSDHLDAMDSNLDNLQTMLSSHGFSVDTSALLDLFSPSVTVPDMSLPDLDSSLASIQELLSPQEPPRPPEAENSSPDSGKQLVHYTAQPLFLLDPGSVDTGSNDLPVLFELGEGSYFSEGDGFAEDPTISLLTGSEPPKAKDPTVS
How it was run: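 HepG2, transient MRTU transfection, cis-promoter reporters (endogenous TF activity). 24 h compound. RNA → oligo(dT) RT → PCR → 6-FAM primer extension → HpaI cut → CE. Bidirectional fit vs DMSO.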

[6] = ATG_Sox_CIS: Attagene CIS-FACTORIAL HepG2 Assay for human SRY-box transcription factor (SOX) (AID 2282960); details: HepG2 Attagene cis-factorial SOX reporter, mRNA; actives raise or lower the signal
How it was run: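 Fluorescence-labelled cDNA fragments from reporter transcripts, sized by CE, give the signal. Cells: HepG2, transiently transfected with cis-regulated reporter units. Exposure 24 h; DMSO negative control; bidirectional curve fitting.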

[7] = biological target: Transcription factor Sp1 (Homo sapiens) (UniProt P08047); assay: ATG_Sp1_CIS: Attagene CIS-FACTORIAL HepG2 Assay for human Specificity Protein 1 (Sp1) (AID 2282961); details: HepG2 Sp1 cis-reporter transcription, actives raise or lower the signal
Transcription factor Sp1 (Homo sapiens), sequence (P08047 whole entry, looked up): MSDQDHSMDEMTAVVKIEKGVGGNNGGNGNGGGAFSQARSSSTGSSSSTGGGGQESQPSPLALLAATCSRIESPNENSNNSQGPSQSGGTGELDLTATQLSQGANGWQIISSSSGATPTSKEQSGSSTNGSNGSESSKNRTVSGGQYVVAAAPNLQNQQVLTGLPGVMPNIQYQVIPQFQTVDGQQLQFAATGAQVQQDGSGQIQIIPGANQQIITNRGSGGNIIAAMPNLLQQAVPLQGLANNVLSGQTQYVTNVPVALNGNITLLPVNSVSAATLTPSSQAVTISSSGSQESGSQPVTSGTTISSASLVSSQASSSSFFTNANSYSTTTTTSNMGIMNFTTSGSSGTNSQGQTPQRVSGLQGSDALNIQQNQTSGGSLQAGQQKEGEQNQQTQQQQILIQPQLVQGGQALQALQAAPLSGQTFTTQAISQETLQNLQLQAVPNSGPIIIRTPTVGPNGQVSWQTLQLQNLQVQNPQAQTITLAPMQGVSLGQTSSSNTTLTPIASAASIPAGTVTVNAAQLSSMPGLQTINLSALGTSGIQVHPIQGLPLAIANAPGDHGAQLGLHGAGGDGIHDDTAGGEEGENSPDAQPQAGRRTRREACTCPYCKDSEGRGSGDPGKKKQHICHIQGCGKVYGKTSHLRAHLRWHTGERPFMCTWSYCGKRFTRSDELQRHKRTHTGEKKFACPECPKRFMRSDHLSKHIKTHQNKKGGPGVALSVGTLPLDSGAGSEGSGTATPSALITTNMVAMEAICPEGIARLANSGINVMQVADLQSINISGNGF
How it was run: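 Chemicals are dosed onto HepG2 cells transfected with multiple cis-promoter reporter constructs, and after 24 h reporter RNA is reverse-transcribed, PCR-amplified and resolved by capillary electrophoresis for fluorescence quantitation; activity is scored up or down against DMSO.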

[8] = biological target: Signal transducer and activator of transcription 3 (Homo sapiens) (UniProt P40763); assay: ATG_STAT3_CIS: Attagene CIS-FACTORIAL HepG2 Assay for human Signal Transducer and Activator of Transcription 3 (STAT3) (AID 2282963); details: HepG2, Attagene cis-factorial STAT3 reporter transcription; actives raise or lower the signal
Signal transducer and activator of transcription 3 (Homo sapiens), sequence (P40763 whole entry, looked up): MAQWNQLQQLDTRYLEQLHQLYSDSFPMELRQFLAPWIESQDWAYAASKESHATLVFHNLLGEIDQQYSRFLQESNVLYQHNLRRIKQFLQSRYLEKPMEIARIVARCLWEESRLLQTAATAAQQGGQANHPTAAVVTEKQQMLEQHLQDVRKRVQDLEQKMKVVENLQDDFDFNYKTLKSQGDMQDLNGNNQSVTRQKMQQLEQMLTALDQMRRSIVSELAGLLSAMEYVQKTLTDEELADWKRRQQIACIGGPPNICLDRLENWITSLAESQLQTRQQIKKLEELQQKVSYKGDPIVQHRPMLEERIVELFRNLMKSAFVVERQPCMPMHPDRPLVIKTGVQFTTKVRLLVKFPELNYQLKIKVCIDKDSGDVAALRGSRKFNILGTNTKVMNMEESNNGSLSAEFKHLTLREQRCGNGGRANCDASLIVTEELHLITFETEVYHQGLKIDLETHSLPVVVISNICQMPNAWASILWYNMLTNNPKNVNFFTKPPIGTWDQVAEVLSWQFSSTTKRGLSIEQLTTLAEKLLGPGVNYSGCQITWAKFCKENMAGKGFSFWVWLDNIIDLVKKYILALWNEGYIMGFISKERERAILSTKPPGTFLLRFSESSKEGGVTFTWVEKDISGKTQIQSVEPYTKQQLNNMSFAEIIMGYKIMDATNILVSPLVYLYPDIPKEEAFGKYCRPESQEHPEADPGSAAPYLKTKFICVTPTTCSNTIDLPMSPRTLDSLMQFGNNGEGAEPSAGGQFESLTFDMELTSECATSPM
How it was run: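 Cis-factorial format: endogenous transcription factors in HepG2 drive transfected reporter units. After 24 h treatment, reporter RNA was reverse-transcribed, amplified, FAM-labelled and HpaI-digested before CE analysis; activity scored in both directions against DMSO.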

[9] = ATG_VDRE_CIS: Attagene CIS-FACTORIAL HepG2 Assay for human Vitamin D Receptor Element (VDRE) (AID 2282968); details: HepG2 VDRE cis-reporter transcription, actives raise or lower the signal
How it was run: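 Measures endogenous factor activity through cis-element-driven reporter transcripts in transiently transfected HepG2. Cells are treated 24 h; reporter mRNA is quantified by RT-PCR and capillary electrophoresis; fitting is bidirectional.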

[10] = biological target: X-box-binding protein 1 (Homo sapiens) (UniProt P17861); assay: ATG_Xbp1_CIS: Attagene CIS-FACTORIAL HepG2 Assay for human X-box Binding Protein 1 (XBP1) (AID 2282972); details: HepG2 XBP1 cis-element reporter, Attagene multiplex; actives raise or lower the signal
How it was run: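 Reporter transcripts were quantified by RT-PCR with fluorescent primer extension and capillary electrophoresis after 24 h chemical exposure. Cells: transiently transfected HepG2 carrying cis-regulated reporter constructs; data fitted bidirectionally relative to DMSO.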

[11] = ATG_NFI_CIS: Attagene CIS-FACTORIAL HepG2 Assay for human Nuclear Factor I (NFI) (AID 2282989); details: HepG2 cis-regulatory reporter, NFI response element transcription; actives raise or lower the signal
How it was run: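 Transient MRTU transfection of HepG2 → 24 h chemical dosing → total RNA, oligo(dT) RT → PCR, 6-FAM primer extension, HpaI cut → capillary electrophoresis. Endpoint fitted bidirectionally relative to DMSO.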

[12] = biological target: Myc proto-oncogene protein (Homo sapiens) (UniProt P01106); assay: ATG_Myc_CIS: Attagene CIS-FACTORIAL HepG2 Assay for human Myelocytomatosis (Myc) Proto-Oncogene Transcription Factor (AID 2282990); details: HepG2, Attagene cis-reporter transcription factor activity; actives raise or lower the signal
Myc proto-oncogene protein (Homo sapiens), sequence (P01106 whole entry, looked up): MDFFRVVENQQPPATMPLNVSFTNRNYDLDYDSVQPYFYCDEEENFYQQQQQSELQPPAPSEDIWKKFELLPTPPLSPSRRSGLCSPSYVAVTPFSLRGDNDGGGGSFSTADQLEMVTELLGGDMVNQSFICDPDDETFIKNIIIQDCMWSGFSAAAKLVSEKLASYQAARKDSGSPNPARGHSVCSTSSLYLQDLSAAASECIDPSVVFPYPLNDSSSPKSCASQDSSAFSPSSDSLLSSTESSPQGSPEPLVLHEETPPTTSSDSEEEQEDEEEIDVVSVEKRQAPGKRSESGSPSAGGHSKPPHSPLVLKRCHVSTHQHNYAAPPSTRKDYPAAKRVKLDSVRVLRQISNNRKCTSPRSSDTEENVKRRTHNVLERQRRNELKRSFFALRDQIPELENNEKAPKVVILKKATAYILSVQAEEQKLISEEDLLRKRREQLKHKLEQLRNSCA
How it was run: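 Cells of the HepG2 human liver line bear multiple cis-driven reporter transcription units. Reporter mRNA after 24 h exposure is reverse-transcribed, amplified, labelled and resolved by capillary electrophoresis, with gain- or loss-of-signal fitting relative to DMSO.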

[13] = ATG_NRF2_ARE_CIS: Attagene CIS-FACTORIAL HepG2 Assay for human Nuclear Factor Erythroid 2 Related Factor 2 (NFR2) response to Antioxidant Response Elements (ARE) (AID 2282992); details: HepG2 Attagene ARE/NRF2 reporter, transcription factor activity; actives raise or lower the signal
How it was run: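 Endogenous transcription factor activity read out as reporter transcript levels (RT-PCR plus capillary electrophoresis, fluorescence) in transiently transfected HepG2 cells. Measured at 24 h after dosing; gain or loss of signal fitted versus DMSO.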

[14] = biological target: Cellular tumor antigen p53 (Homo sapiens) (UniProt P04637); assay: ATG_p53_CIS: Attagene CIS-FACTORIAL HepG2 Assay for human p53 Transcription Factor (AID 2282994); details: HepG2 p53 cis-element reporter, Attagene mRNA; actives raise or lower the signal
Cellular tumor antigen p53 (Homo sapiens), sequence (P04637 whole entry, looked up): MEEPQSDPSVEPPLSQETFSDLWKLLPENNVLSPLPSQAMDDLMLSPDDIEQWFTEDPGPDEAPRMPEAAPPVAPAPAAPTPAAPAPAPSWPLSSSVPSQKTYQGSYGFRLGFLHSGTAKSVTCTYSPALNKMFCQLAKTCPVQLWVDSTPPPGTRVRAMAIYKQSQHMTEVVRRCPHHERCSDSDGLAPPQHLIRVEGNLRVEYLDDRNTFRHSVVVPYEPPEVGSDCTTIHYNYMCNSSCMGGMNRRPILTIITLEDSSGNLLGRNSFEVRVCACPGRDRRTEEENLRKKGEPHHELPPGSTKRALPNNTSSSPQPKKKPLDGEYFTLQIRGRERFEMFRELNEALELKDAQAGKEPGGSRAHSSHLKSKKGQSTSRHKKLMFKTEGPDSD
How it was run: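 Endogenous p53 activity read in transiently transfected HepG2 from a cis-element-driven reporter transcript after 24 h exposure. RNA reverse-transcribed, PCR-amplified, fluorescently labelled and sized by capillary electrophoresis; gain or loss fitted against DMSO baseline.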

[15] = biological target: Cellular tumor antigen p53 (Homo sapiens) (UniProt P04637); assay: TOX21_p53_BLA_p2_ratio: Tox21 HCT-116 p53 Agonism Beta-lactamase Assay, Ratio, Phase 2 (AID 2283592; active = hit-call score of the fitted dose curve at least 0.9, where 1 is the maximum)
How it was run: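 Readout: blue/green (460/530 nm) FRET emission ratio after 2 h CCF4-AM loading at room temperature, excitation 405 nm. HCT116 p53 bla cells, 16 h compound exposure at 37C, 5% CO2; agonist direction fitted against DMSO baseline.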

[16] = biological target: Hypoxia-inducible factor 1-alpha (Homo sapiens) (UniProt Q16665); assay: ATG_HIF1a_CIS: Attagene CIS-FACTORIAL HepG2 Assay for human Hypoxia Inducible Factor 1 (HIF1A) (AID 2282951); details: HepG2 Attagene cis-factorial HIF1a reporter transcription; actives raise or lower the signal
Hypoxia-inducible factor 1-alpha (Homo sapiens), sequence (Q16665 whole entry, looked up): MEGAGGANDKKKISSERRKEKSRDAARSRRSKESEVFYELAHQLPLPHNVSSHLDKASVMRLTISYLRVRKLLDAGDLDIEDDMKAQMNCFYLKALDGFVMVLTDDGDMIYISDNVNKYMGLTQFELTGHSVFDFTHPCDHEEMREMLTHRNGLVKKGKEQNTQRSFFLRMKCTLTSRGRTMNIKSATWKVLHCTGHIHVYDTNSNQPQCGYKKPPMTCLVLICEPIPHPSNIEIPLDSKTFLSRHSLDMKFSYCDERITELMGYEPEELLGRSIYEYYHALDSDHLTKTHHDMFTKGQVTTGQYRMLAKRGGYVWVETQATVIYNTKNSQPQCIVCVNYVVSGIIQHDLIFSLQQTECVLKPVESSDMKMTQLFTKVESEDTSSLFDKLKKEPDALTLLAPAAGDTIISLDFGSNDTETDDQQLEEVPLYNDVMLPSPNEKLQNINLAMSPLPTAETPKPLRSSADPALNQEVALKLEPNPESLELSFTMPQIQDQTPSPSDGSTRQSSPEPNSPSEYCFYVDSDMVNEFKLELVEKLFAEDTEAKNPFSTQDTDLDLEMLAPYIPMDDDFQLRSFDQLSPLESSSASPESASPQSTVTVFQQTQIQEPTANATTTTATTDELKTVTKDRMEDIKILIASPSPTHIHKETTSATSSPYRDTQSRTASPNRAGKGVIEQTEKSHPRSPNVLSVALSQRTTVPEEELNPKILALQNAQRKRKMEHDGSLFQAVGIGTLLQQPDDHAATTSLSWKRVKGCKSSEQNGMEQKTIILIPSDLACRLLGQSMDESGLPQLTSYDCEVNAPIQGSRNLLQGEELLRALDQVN
How it was run: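 Cis-element reporter constructs were transiently transfected into HepG2 cells, which were treated for 24 h; reporter RNA was reverse-transcribed, amplified, labelled and resolved by capillary electrophoresis.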

[17] = ATG_TAL_CIS: Attagene CIS-FACTORIAL HepG2 Assay for human TAL Basal Promoter (AID 2282966); details: HepG2 Attagene cis-factorial TAL promoter reporter; actives raise or lower the signal;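 note: background control endpoint measuring basal TAL promoter reporter mRNA not a specific factor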
How it was run: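 HepG2, transient MRTU transfection, 24 h compound exposure; RNA → oligo(dT) RT → PCR → 6-FAM primer extension → HpaI digest → CE fluorescence. Bidirectional curve fit vs DMSO. Background-control readout.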

[18] = biological target: Transcriptional activator Myb (Homo sapiens) (UniProt P10242); assay: ATG_Myb_CIS: Attagene CIS-FACTORIAL HepG2 Assay for human Myeloblastosis (Myb) Proto-Oncogene Transcription Factor (AID 2282986); details: HepG2 Attagene CIS-FACTORIAL Myb reporter transcription; actives raise or lower the signal
Transcriptional activator Myb (Homo sapiens), sequence (P10242 whole entry, looked up): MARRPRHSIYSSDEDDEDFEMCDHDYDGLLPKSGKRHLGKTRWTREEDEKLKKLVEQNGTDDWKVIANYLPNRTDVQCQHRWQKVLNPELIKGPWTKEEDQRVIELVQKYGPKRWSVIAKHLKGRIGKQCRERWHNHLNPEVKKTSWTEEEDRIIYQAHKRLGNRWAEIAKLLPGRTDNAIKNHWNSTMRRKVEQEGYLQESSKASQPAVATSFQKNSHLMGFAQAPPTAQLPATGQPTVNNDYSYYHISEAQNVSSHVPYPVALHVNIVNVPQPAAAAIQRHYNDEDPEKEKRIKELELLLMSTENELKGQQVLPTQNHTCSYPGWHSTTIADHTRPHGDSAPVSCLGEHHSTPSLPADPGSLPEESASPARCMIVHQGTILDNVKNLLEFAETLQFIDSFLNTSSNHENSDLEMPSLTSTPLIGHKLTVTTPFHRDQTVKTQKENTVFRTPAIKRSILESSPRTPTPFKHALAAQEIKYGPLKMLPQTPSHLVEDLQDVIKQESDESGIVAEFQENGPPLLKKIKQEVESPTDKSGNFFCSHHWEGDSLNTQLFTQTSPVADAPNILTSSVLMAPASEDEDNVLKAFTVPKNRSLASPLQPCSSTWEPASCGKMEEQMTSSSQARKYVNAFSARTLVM
How it was run: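 Using HepG2 liver cells bearing transiently transfected cis-promoter reporter constructs, the assay measures induction or loss of reporter mRNA after 24 hours of dosing. Detection used fluorescently labeled RT-PCR products separated by capillary electrophoresis.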

[19] = ATG_M_06_TRANS: Attagene TRANS-FACTORIAL HepG2 Assay for M06 Transcription Factor (Internal Marker) (AID 2282983; active = hit-call score of the fitted dose curve at least 0.9, where 1 is the maximum); details: HepG2 Attagene TRANS M06 internal marker reporter
How it was run: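 Read-out: fluorescent reporter cDNA fragments resolved by capillary electrophoresis after RT-PCR and HpaI cut. Source cells were HepG2 carrying transfected multi-reporter GAL4 constructs, dosed 24 h. Increase over DMSO control analysed.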

[20] = ATG_PXRE_CIS: Attagene CIS-FACTORIAL HepG2 Assay for human Pregnane X Receptor Element (PXRE) (AID 2282957); details: HepG2 Attagene CIS-FACTORIAL PXRE reporter, mRNA; actives raise or lower the signal
How it was run: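 Read-out: fluorescence of reporter-specific RT-PCR products resolved by capillary electrophoresis, fitted bidirectionally relative to DMSO. Human HepG2 liver cells carried transfected cis-promoter reporter units and were exposed to chemicals for 24 h.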

Measured: AC50

CC(C)(Oc1ccc(Cl)cc1)C(=O)O
not listed: [16] | [17] | [18] | [19] | [20]
inactive: all other assays above

NCc1ccccc1
not listed: [6] | [19] | [20]
inactive: all other assays above

O=S(=O)(O)c1cccc2ccccc12
not listed: [9] | [15] | [20]
inactive: all other assays above

C=C(C)C(=O)OCC1CCCO1 (stereo unspecified)
not listed: [2] | [8] | [15]
inactive: all other assays above

CC1=C(CC=O)C(C)(C)CCC1
active: [20] 0.734 µM | [13] 30.2 µM
not listed: [10] | [17]
inactive: all other assays above

N#CCN(CC#N)CCN(CC#N)CC#N
not listed: [3] | [6] | [7] | [8] | [15]
inactive: all other assays above

CCCN[C@H]1CCc2nc(N)sc2C1
not listed: [8] | [17] | [19]
inactive: all other assays above

Cc1ccccc1S(=O)(=O)O
active: [20] 70.6 µM | [6] 27 µM
not listed: [2] | [8] | [9] | [15] | [17]
inactive: all other assays above
